{"source": "PubChem BioAssay", "note": "Calls of active or inactive are those of the source. No rule for the calls is given here.", "data": [{"molecular_target": "Pantothenate synthetase (Mycobacterium tuberculosis (strain ATCC 25618 / H37Rv)) (UniProt P9WIL5)", "sequence (P9WIL5 whole entry, looked up)": "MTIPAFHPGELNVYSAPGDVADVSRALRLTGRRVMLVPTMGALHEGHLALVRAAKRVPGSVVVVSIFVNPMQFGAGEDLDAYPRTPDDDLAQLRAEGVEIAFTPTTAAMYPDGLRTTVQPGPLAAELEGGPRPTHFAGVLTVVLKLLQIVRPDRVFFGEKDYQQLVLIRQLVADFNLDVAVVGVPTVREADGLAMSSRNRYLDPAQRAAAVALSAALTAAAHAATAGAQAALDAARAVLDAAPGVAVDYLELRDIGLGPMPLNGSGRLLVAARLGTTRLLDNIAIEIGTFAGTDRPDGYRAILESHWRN", "assay": "Coupled enzyme confirmation of inhibitors against recombinant Mtb PanC (AID 375);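 also: 0% = full reaction with vehicle and 100% = no enzyme background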", "details": "coupled enzyme assay; at 10 µM, active compounds read high", "values": [{"smiles": "CCc1nc2scc(-c3ccccc3)c2c(=O)n1N", "inhibition": "5% (inactive)"}, {"smiles": "CC(C)=CCC(C)(C)C1OCCN1C(=O)c1ccccc1", "note": "(stereo not given)", "inhibition": "2% (inactive)"}, {"smiles": "COc1ccc(NC(=O)C(C)Oc2ccc(/C(C)=N\\O)cc2)cc1", "note": "(stereo not given)", "inhibition": "0% (inactive)"}, {"smiles": "O=C(CCCSc1nc2ccccc2s1)NC1=NCCS1", "inhibition": "0% (inactive)"}, {"smiles": "CCOC(=O)CSc1nnc(-c2cccnc2)n1Cc1ccccc1", "inhibition": "0% (inactive)"}, {"smiles": "COC(=O)CN(c1nc(C)c(Cl)c(OC)n1)S(=O)(=O)c1ccc(C)cc1", "inhibition": "0% (inactive)"}, {"smiles": "Cc1cc(Cl)c(S(=O)(=O)NC2CCCCC2)cc1OCC(=O)Nc1nncs1", "inhibition": "3% (inactive)"}, {"smiles": "CCSC1=C(C#N)C(c2cccc(OC)c2)CC(=O)N1", "note": "(stereo not given)", "inhibition": "6% (inactive)"}, {"smiles": "Cc1ccc2c(c1)N(CC(=O)N1CCCCC1c1cccnc1)C(=O)CO2", "note": "(stereo not given)", "inhibition": "0% (inactive)"}, {"smiles": "COC(=O)C1=C(C)NC(C)=C(C(=O)OC)C1c1ccccc1[N+](=O)[O-]", "inhibition": "0% (inactive)"}, {"smiles": "Cc1cc(C)nc(NS(=O)(=O)c2ccc(NC(=O)Cn3c(=O)oc4ccccc43)cc2)n1", "inhibition": "1% (inactive)"}, {"smiles": "Cn1c(C(=O)NCCC2=CCCCC2)cc2c(=O)n3ccccc3nc21", "inhibition": "0% (inactive)"}, {"smiles": "O=C(NCCCN1CCCC1=O)c1ccc2c(=O)n(Cc3ccco3)c(=S)[nH]c2c1", "inhibition": "0% (inactive)"}, {"smiles": "O=C(O)c1ccc2c(c1)N(Cc1ccccc1F)C(=O)c1ccccc1S2=O", "note": "(stereo not given)", "inhibition": "0% (inactive)"}, {"smiles": "CC(=O)Nc1ccc(Cl)c(C(N)=O)c1", "inhibition": "2% (inactive)"}, {"smiles": "CCCCN(C)C(=O)c1ccc(CS(=O)(=O)c2ccccc2C)o1", "inhibition": "2% (inactive)"}, {"smiles": "CCOC(=O)c1ccc(COC(=O)c2cc3ccccc3oc2=O)o1", "inhibition": "0% (inactive)"}, {"smiles": "CN(C)c1ccc(C(=O)Nc2nnc(-c3ccc(Cl)cc3)o2)cc1", "inhibition": "0% (inactive)"}, {"smiles": "CCOC(=O)C1=C(C)N=C2SC(C)C(=O)N2C1c1cccc(F)c1", "note": "(stereo not given)", "inhibition": "0% (inactive)"}, {"smiles": "COc1ccc2c(C(=O)CN(C)C3CCCCC3)c[nH]c2c1", "inhibition": "0% (inactive)"}, {"smiles": "O=C(NCCN1CCOCC1)c1ccc2c(c1)N(Cc1ccccc1F)C(=O)CS2", "inhibition": "0% (inactive)"}, {"smiles": "Cc1cc(C)c(-c2cc(C(=O)Nc3c(C)n(C)n(-c4ccccc4)c3=O)[nH]n2)c(O)c1", "inhibition": "0% (inactive)"}, {"smiles": "CC(=O)Oc1cccc(/C=c2\\sc3nc(-c4ccco4)nn3c2=O)c1", "inhibition": "8% (inactive)"}, {"smiles": "Cc1cc(C)cc(C(=O)N2CCC(C(N)=O)CC2)c1", "inhibition": "0% (inactive)"}, {"smiles": "NC(=O)CSc1nnc(-c2cc3ccccc3o2)n1Cc1ccccc1", "inhibition": "0% (inactive)"}, {"smiles": "Cc1ccc(CN2C(=O)CCC2C(=O)NCCCN2CCC(C)CC2)cc1", "note": "(stereo not given)", "inhibition": "8% (inactive)"}, {"smiles": "NC(N)=NC(N)=NCCc1ccccc1", "inhibition": "4% (inactive)"}, {"smiles": "COC(=O)COc1cccc(NC(=O)COc2ccccc2)c1", "inhibition": "2% (inactive)"}, {"smiles": "CCn1nnnc1SCC(=O)Nc1nnc(C(C)C)s1", "inhibition": "3% (inactive)"}, {"smiles": "CCOC(=O)N1CCN(C(=O)Nc2ccc(Cl)cc2)CC1", "inhibition": "0% (inactive)"}, {"smiles": "CCOC(=O)c1cc2sc(C)cc2n1C(C)C(=O)OCC", "note": "(stereo not given)", "inhibition": "11% (inactive)"}, {"smiles": "CC(=O)C1=C(O)C(=O)N(C2CCCCC2)C1c1ccccc1", "note": "(stereo not given)", "inhibition": "0% (inactive)"}, {"smiles": "CCOc1cc(NC(=O)c2ccccn2)c(OCC)cc1NC(=O)CC(C)C", "inhibition": "11% (inactive)"}, {"smiles": "Cc1cccc(Nc2ccccc2C(=O)O)c1C", "inhibition": "4% (inactive)"}, {"smiles": "Cc1cc(C)n(CCCNC(=O)c2ccc3c(c2)NC(=O)CS3)n1", "inhibition": "0% (inactive)"}, {"smiles": "O=C(CCC(=O)OCCCC(F)(F)C(F)(F)F)NC1CCCCC1", "inhibition": "0% (inactive)"}, {"smiles": "O=C(NCc1ccccn1)c1cccs1", "inhibition": "0% (inactive)"}, {"smiles": "Cc1ccccc1N1C(N)=NC(N)=NC1(C)C", "inhibition": "0% (inactive)"}, {"smiles": "O=C(Nc1ccc(Cl)cc1)N1CCSCC1", "inhibition": "1% (inactive)"}, {"smiles": "O=C(Nc1ccc(SC(F)F)cc1)c1ccc2nccnc2c1", "inhibition": "0% (inactive)"}]}]}
